Screening data (PubChem BioAssay)
SMN2 splice up = increases expression of the SMN2 splice variant. AID 1458. Potency, µM (series often up to 46.1 µM), usual class: activators. HEK293 SMN2-luciferase splicing reporter, luminescence, 30-36 h. 210,000 tested, 2.8% active; further: nearly all actives have a fitted effect of over 55% in size
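HEK293 cells carry an SMN2 minigene-luciferase reporter in which exon 7 inclusion puts luciferase in frame. Cells were seeded at 2000 cells/well, attached for 10-12 hours, then exposed to compounds for 30-36 hours at 37C before ONE-Glo luminescence.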
p53 reactivator = mutant p53 re-activation in reporter cells | H1299 p53-A138V BP100-luciferase reporter, luminescence, 24 h | Potency, µM (top dose mostly 92.2 µM), usual class: activators | AID 504706 | 320,000 tested, 0.063% active; further: nearly all actives have a fitted effect of over 45% in size
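p53-null H1299 cells stably carrying temperature-sensitive p53-A138V and a BP100-luciferase reporter were pinned with compounds (4-point, 1:5 series) and held 24 hrs at 37 deg C. Luminescence was read 10 min after detection reagent.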
NPC1 prom act = activates the NPC1 promoter; Huh7 NPC1 promoter luciferase reporter, 24 h; Potency, µM (titrated, usually from 9.22 µM), actives largely listed as activators; 320,000 tested, 2.4% active; further: nearly all actives have a fitted effect of over 60% in size
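Huh7 cells stably carrying NPC1 promoter–luciferase, plated in Opti-MEM with 10% FBS for 2 h, were exposed to compound in DMSO for 24 h at 37 °C; luciferase reagent was added for 10 min and luminescence read.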
FLuc modulator = firefly luciferase modulation, counter-screen for miR-21 project | 360,000 tested, 6.9% active | Potency, µM (doses to about 57.5 µM), most hits filed as inhibitors | P08659 | purified FLuc, Km substrates, luminescence inhibition | AID 588342; further: nearly all actives have a fitted effect of over 55% in size
Target sequence (P08659 whole entry, looked up): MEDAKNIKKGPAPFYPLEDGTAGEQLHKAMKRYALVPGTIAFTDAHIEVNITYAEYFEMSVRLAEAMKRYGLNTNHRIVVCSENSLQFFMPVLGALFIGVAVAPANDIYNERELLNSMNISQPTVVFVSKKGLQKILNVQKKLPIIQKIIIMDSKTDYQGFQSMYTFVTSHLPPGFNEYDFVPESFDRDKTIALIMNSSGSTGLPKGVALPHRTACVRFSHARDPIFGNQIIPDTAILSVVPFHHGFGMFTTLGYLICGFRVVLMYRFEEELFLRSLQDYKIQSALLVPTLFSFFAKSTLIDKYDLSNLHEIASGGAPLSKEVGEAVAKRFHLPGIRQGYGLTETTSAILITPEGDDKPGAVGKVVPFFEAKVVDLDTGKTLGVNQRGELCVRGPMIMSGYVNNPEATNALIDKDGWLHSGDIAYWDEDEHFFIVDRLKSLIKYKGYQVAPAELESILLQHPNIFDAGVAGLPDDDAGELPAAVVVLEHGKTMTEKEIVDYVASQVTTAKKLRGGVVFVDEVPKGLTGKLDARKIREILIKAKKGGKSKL
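Biochemical qHTS of compounds, final roughly 60 µM downward over six points, against 10 nM purified firefly luciferase using Km concentrations of substrates (10 uM D-luciferin, 10 uM ATP) in Tris acetate pH 7.5 buffer; luminescence output.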
Rab9 promoter act = Rab9 promoter activation; Potency, µM (titrated, usually from 9.22 µM), most hits filed as activators; Huh7 Rab9 promoter-luciferase reporter, luminescence, 24 h; 320,000 tested, 2.8% active; further: nearly all actives have a fitted effect of over 60% in size
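Cell-based reporter: Huh7 stable for Rab9 promoter-driven luciferase, plated in reduced-serum medium with 10% FBS at 1500 cells/well, compound-treated 24 h at 37 °C, luminescence read after 10 min reagent.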
ELG1 genotoxic = induces genotoxicity in HEK293T cells with luciferase-tagged ELG1; HEK293T ELG1-luciferase reporter, luminescence, 16 h; Potency, µM (top dose mostly 46 µM), usual class: activators; 330,000 tested, 1.3% active; further: nearly all actives have a fitted effect of over 60% in size
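Genotoxic stress is detected as increased luminescence from luciferase-tagged ELG1 in HEK293T cells, measured with ONE-Glo after a 16 hr treatment at 37 °C.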
Large screens that a line does not name were inactive. In the library only some 7.3% were active in any assay of this set; here they are far more common. The call rests on the fitted dose curve; in most records, active means well fitted curve in the direction sought with a large enough effect; inconclusive means small, poorly fitted or top-dose-only effect, or another doubt; inactive means no such curve, though single readings can be large; an effect the other way counts as inactive or inconclusive.

Cc1c(CCNC(=O)Cc2ccccc2)sc2nc(-c3ccc(F)cc3)nn12	none (no result: SMN2 splice up, p53 reactivator, NPC1 prom act, Rab9 promoter act, ELG1 genotoxic)
Cc1ccc(NC(=O)CSc2nc(=O)n(Cc3ccccn3)c3c2CCC3)cc1F	none (no result: SMN2 splice up, p53 reactivator, NPC1 prom act, Rab9 promoter act, ELG1 genotoxic)
CCC(=O)Nc1sc(C(=O)Nc2ccccc2F)c(C)c1C(=O)OC	FLuc modulator 7.6µM (no result: SMN2 splice up)
CN(C(=O)C1CCOC1)c1nnc(-c2ccncc2)s1 (centres undefined)	SMN2 splice up inconclusive
COc1ccc(CC(=O)NCC(=O)N/N=C/c2c[nH]c3ccccc23)cc1	none (no result: SMN2 splice up)
CC(C)(C)c1ccc(C(=O)CS(=O)(=O)c2ccccc2)cc1	NPC1 prom act 1.41µM, FLuc modulator 2.13µM, Rab9 promoter act 0.891µM, ELG1 genotoxic inconclusive
COC(=O)c1ccccc1NC(=O)c1ccc(COc2ccc3c(c2)CCC3)cc1	FLuc modulator inconclusive
O=C(CN1C(=O)c2cccc([N+](=O)[O-])c2C1=O)OCC(=O)N1CCCCC1	FLuc modulator 8.49µM (no result: SMN2 splice up)
CCc1ccc(-c2cc(C(=O)NCc3ccccn3)c3ccccc3n2)cc1	FLuc modulator 0.85µM
CN(C)c1ccc(-c2cncnc2NCc2ccccc2)cc1	none (no result: p53 reactivator, NPC1 prom act, FLuc modulator, Rab9 promoter act, ELG1 genotoxic)
COc1ccccc1N1CCN(/N=C/c2ccc([N+](=O)[O-])cc2)CC1	NPC1 prom act inconclusive, FLuc modulator 15.1µM, Rab9 promoter act 3.98µM (no result: SMN2 splice up, p53 reactivator)
Cc1nc(Nc2ccccc2)sc1C(=O)c1ccc(F)cc1	NPC1 prom act inconclusive, FLuc modulator 19µM, Rab9 promoter act inconclusive (no result: SMN2 splice up)
O=C(O)[C@H](/C=C\c1ccccc1)c1ccccc1	none (no result: p53 reactivator, NPC1 prom act, FLuc modulator, Rab9 promoter act, ELG1 genotoxic)
COC(=O)c1ccc2nc(-c3ccc4c(c3)OCO4)cn2c1	NPC1 prom act 0.224µM, FLuc modulator 0.301µM, Rab9 promoter act 0.1µM, ELG1 genotoxic inconclusive (no result: SMN2 splice up)
COc1cccc2c(=O)c(C(=O)NCc3cccs3)c[nH]c12	SMN2 splice up inconclusive, NPC1 prom act inconclusive, FLuc modulator 9.53µM, Rab9 promoter act 3.55µM, ELG1 genotoxic inconclusive
Cc1ccc(-c2nc3sc(CCNC(=O)c4ccc(Br)o4)c(C)n3n2)cc1	FLuc modulator 10.7µM (no result: SMN2 splice up, p53 reactivator, NPC1 prom act, Rab9 promoter act, ELG1 genotoxic)
CCN(C(=O)c1c(C)oc2ncnc(N3CCCCC3)c12)c1cc(C)ccc1C	none (no result: SMN2 splice up, p53 reactivator, NPC1 prom act, Rab9 promoter act, ELG1 genotoxic)
CCOc1ccc(Nc2cc(C)c3ccccc3n2)cc1	FLuc modulator 17µM, Rab9 promoter act inconclusive (no result: SMN2 splice up)
CCOC(=O)c1c(C)[nH]c(C(=O)COC(=O)C2CC2)c1C	p53 reactivator inconclusive, FLuc modulator 9.5µM, ELG1 genotoxic inconclusive (no result: SMN2 splice up)
O=C(c1ccc(OC(F)(F)F)cc1)c1ncc[nH]1	NPC1 prom act inconclusive, FLuc modulator inconclusive, Rab9 promoter act 3.55µM, ELG1 genotoxic inconclusive (no result: SMN2 splice up)
S=C(c1ccc2c(c1)OCO2)N1CCOCC1	none (no result: SMN2 splice up)
CC(OC(=O)Cn1[nH]c(=O)c2ccccc2c1=O)C(=O)Nc1ccccc1[N+](=O)[O-] (centres undefined)	none (no result: SMN2 splice up)
O=C(/C=C/c1ccccc1[N+](=O)[O-])NNC(=O)c1ccncc1	none (no result: SMN2 splice up, FLuc modulator)
O=C(COc1ccccc1F)Nc1ccc2nc(SCC(=O)N3CCOCC3)sc2c1	FLuc modulator 21µM (no result: SMN2 splice up, p53 reactivator, NPC1 prom act, Rab9 promoter act, ELG1 genotoxic)
N#C/C(=C(/O)c1ccco1)c1nc2ccccc2[nH]1	FLuc modulator 19µM, Rab9 promoter act inconclusive
COC(=O)c1nn(-c2ccc3c(c2)OCO3)cc1O	SMN2 splice up inconclusive, NPC1 prom act inconclusive, FLuc modulator 11µM, ELG1 genotoxic inconclusive
CCc1ccccc1Nc1cc(C(=O)NCc2ccccn2)c2ccccc2n1	FLuc modulator 17µM
Cc1c(C(=O)N2CCC(C)CC2)c(S(=O)(=O)N2CCN(c3ccc(Cl)cc3)CC2)c(C)n1C	none (no result: SMN2 splice up, p53 reactivator, NPC1 prom act, Rab9 promoter act, ELG1 genotoxic)
Cc1c(Cl)cccc1Nc1nc(NCCO)c2ccccc2n1	FLuc modulator 15µM (no result: SMN2 splice up, p53 reactivator)
O=C(c1ccccc1)n1c(=S)nc2ccccn21	NPC1 prom act 1µM, FLuc modulator 0.43µM, Rab9 promoter act 3.5µM, ELG1 genotoxic 0.33µM (no result: SMN2 splice up, p53 reactivator)
O=C(O)CC1S/C(=N\N=C/c2ccccc2)N(c2ccc(O)cc2)C1=O (centres undefined)	none (no result: SMN2 splice up)
Cc1ccc(NC(=O)C(=O)NN=C2CCCC2)cc1C	FLuc modulator 13.5µM, Rab9 promoter act inconclusive (no result: SMN2 splice up)
